According to PubChem BioAssay (NCI):
This is part of a sample that, as a whole, favours compounds with a hit. Of some 83,000 tested, about 20% had one in any assay.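 Growth was measured after 48 h exposure to one concentration of compound in 96-well plates. Values under 10 count as active.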 A number with no mark means an inactive call. Active and inactive are the calls of the source.

The molecules below were run on SF-539 CNS (assay: NCI-60 one-dose screen, 48 h (100 = growth as untreated, 0 = no growth, -100 = all killed)). Conditions: 10 µM.

| SMILES | growth |
| --- | --- |
| CCN(CC)CCNc1ccc(CO)c2oc3cc(Cl)ccc3c(=O)c12 | 88.8% |
| CC(C)=CCc1cc(O)cc2c1OC(C=C(C)C)C1=C2C(=O)C2=C(C1=O)S(=O)(=O)CCN2 (configuration not stated) | -19.2% (active) |
| Cc1cc(Nc2ccc(Cl)cc2)nc(NCCCNc2ccnc3cc(Cl)ccc23)n1 | -100% (active) |
| CC12O[C@H](C[C@@H](OC(=O)c3ccccc3)[C@H]1O)n1c3ccccc3c3c4c(c5c6ccccc6n2c5c31)C(=O)NC4=O | 86.6% |
| Cc1ccc(C(=O)Nc2cccc(F)c2)cc1NC(=O)C1(c2ncnc3[nH]ccc23)CC1 | 73% |
| COc1cc(-c2nc(-c3nnc(-c4ccccc4Cl)o3)c3ccccn23)cc(OC)c1OC | 88.3% |
| COc1ccc(Nc2ccnc(NCCNc3ccnc4cc(Cl)ccc34)n2)cc1 | -14.4% (active) |
| COc1cc(Nc2ccnc(NCCNc3ccnc4cc(Cl)ccc34)n2)cc(OC)c1 | -65.9% (active) |
| O=C(Nc1nc2ccc(F)cc2s1)c1cc(-c2ccc(F)cc2)n2nc(-c3ccccc3)cc2n1 | 93.6% |
| CC12O[C@H](C[C@@H](O)[C@H]1O)n1c3ccccc3c3c4c(c5c6ccccc6n2c5c31)C(=O)N(CCCN)C4=O | 39.1% |
| COc1ccc(-c2nc3ncccn3c2-c2nnc(-c3ccc(F)cc3)o2)cc1 | 94.5% |

What follows are molecules tested on UACC-257 melanoma in the same assay as above. Conditions: 10 µM.

| SMILES | growth |
| --- | --- |
| COc1ccc(-c2nnc(-c3c(-c4ccccc4)nc4ncccn34)o2)cc1OC | 96.7% |
| Oc1[nH]c2cc(Cl)ccc2c1/C=c1/ccc2c(c1)N=C(c1cc(F)cc(F)c1)N=2 | 55.6% |
| COc1cc(/C=N/NC(=O)c2ccccc2Nc2ccnc(C(F)(F)F)c2)ccc1O | 126% |
| COc1ccc(-c2nc3sccn3c2-c2nc3c([nH]2)C(=O)c2ccccc2C3=O)cc1 | 89.2% |
| COc1cc(-c2nc(-c3nnc(-c4ccc(F)c(Cl)c4)o3)c3ccccn23)cc(OC)c1OC | 40.3% |
| COc1ccc(-c2nc3ccccn3c2-c2nnc(-c3cc(OC)c(OC)c(OC)c3)o2)cc1 | 84.2% |
| CN1CCC2(CC1)NC(=O)c1c(c3ccc(Cl)c(Cl)c3n1C)C2C#N (configuration not stated) | 65.2% |
| COc1ccc(-c2nc3ncccn3c2-c2nnc(-c3ccsc3C)o2)cc1 | 78.4% |
| COc1ccc2c(c1)/C(=C\c1c[nH]c3ccc(OC)cc13)C(=O)N2 | 68.1% |
| COC(=O)C(=C\c1ccc2c(c1)OCO2)/C(=C/c1ccc2c(c1)OCO2)C(=O)OC | 108% |
| Fc1ccc(-c2nnc(-c3c(-c4ccc(F)cc4)nc4ccccn34)o2)cc1 | 85.1% |
| COc1cc(-c2nnc(-c3c(-c4ccc(F)cc4)nc4ccccn34)o2)cc(OC)c1OC | 92.1% |
| CCN(CC)CCNc1ccc(CO)c2oc3cc(Cl)ccc3c(=O)c12 | -0.905% (active) |
| COc1cc(-c2nc(-c3nnc(-c4ccccc4Cl)o3)c3ccccn23)cc(OC)c1OC | 91.4% |
| O=C(Nc1nc2ccc(F)cc2s1)c1cc(-c2ccc(F)cc2)n2nc(-c3ccccc3)cc2n1 | 59.2% |
| COc1ccc(-c2nc3ncccn3c2-c2nnc(-c3ccc(F)cc3)o2)cc1 | 105% |
